From PubChem BioAssay (Tox21)
Results filed as inconclusive are left out. Active and inactive are the calls of the source. Unless noted, calls come from the whole dose curve; as a rule, active = well fitted curve in the direction sought with a large enough effect in the repeat runs; inconclusive = weak or mixed curves; inactive = no such curve, though single readings can be large; an effect the other way counts as inactive or inconclusive.

Tests used:
[1] = target: Luciferin 4-monooxygenase (Photinus pyralis) (UniProt P08659); test: qHTS assay to identify small molecule inhibitors of firefly luciferase (AID 1224835); note: nearly all actives have a fitted effect of over 25% in size; note: potency is the fitted concentration of half-maximal effect
Luciferin 4-monooxygenase (Photinus pyralis), sequence (P08659 whole entry, looked up): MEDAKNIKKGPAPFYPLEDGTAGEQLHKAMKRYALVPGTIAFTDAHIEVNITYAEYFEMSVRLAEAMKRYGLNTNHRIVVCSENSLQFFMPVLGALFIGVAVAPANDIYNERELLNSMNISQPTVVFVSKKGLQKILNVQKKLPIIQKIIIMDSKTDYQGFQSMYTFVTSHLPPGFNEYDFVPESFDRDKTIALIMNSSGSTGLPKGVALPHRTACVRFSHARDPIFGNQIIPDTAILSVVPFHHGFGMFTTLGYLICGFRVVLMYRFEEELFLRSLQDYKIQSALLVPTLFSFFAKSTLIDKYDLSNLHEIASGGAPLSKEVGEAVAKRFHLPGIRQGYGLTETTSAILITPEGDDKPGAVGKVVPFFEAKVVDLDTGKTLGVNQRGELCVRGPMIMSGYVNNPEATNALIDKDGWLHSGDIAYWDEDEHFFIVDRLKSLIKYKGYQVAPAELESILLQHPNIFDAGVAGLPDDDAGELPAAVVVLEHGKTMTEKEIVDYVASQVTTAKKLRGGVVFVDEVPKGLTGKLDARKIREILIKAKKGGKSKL
In short: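 Inhibition of purified Photinus luciferase is measured by luminescence. Substrate levels (D-luciferin, ATP) sit at their KM values. Each compound is tested in a concentration series.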

[2] = qHTS assay to identify small molecule agonists of the constitutive androstane receptor (CAR) signaling pathway - cell viability counter screen (AID 1224836); note: nearly all actives have a fitted effect of over 45% in size
In short: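 HepG2-CYP2B6-hCAR, 2500 cells/well, 4 h pre-incubation; cpd 15 conc + PK11195 0.75 uM final; 23 h, 37 C/5% CO2; CellTiter-Fluor, fluorescence.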

[3] = qHTS assay to identify small molecule antagonists of the constitutive androstane receptor (CAR) signaling pathway - cell viability counter screen (AID 1224837); note: nearly all actives have a fitted effect of over 45% in size; note: potency is the fitted concentration of half-maximal effect
In short: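 Using CellTiter-Fluor, viability is scored in HepG2 cells stably carrying hCAR and a 2.2kb CYP2B6 reporter after 23 hr compound exposure across 15 concentrations, with CITCO present at 50 nM.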

[4] = qHTS assay to identify small molecule antagonists of the estrogen related receptor signaling pathway with the pleiotropic PPARgamma coactivator (PGC) from Tox21 10K library - cell viability counter screen (AID 1224840; active = well fitted cell-killing curve with a large enough effect in the repeat runs, not every such curve was filed as active; note: nearly all actives have a fitted effect of over 40% in size)
In short: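 Here the PGC/ERR cells serve as a cytotoxicity control: they are exposed to compounds for 17.5 hours at 37 C, and live-cell signal is quantified using CellTiter-Fluor fluorescence.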

[5] = target: Thyrotropin receptor (Homo sapiens) (UniProt P16473); test: qHTS assay to identify small molecule agonists of the thyroid stimulating hormone receptor (TSHR) signaling pathway (AID 1224843; calls by dose curve; note: nearly all actives have a fitted effect of over 45% in size)
Thyrotropin receptor (Homo sapiens), sequence (P16473 whole entry, looked up): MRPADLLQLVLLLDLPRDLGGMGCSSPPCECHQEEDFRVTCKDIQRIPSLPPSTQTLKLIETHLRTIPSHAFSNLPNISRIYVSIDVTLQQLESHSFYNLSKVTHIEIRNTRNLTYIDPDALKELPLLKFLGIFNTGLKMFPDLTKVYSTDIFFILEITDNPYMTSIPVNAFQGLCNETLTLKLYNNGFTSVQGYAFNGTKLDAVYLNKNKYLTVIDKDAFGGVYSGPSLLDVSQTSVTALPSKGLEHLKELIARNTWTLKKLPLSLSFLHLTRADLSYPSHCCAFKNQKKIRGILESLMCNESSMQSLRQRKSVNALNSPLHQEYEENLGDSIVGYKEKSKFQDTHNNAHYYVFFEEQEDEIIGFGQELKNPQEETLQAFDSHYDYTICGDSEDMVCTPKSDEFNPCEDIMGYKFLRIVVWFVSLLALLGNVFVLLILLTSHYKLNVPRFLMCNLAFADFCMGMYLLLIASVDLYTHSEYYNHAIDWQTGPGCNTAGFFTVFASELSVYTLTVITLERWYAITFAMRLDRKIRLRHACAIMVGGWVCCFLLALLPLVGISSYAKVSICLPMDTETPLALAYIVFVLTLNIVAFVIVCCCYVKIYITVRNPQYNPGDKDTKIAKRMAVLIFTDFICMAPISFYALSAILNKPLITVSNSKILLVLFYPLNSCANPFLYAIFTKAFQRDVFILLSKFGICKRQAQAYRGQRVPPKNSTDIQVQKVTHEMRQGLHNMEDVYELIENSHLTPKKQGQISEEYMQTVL
In short: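 HEK293 cells stably bearing the thyrotropin receptor were plated at 800 cells/well and challenged with compound (30 min, RT). Accumulated cAMP was quantified via cAMP-d2 competing for cryptate-tagged antibody.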

[6] = qHTS assay to identify small molecule agonists of the hypoxia (HIF-1) signaling pathway - cell viability counter screen (AID 1224844; calls by dose curve; note: nearly all actives have a fitted effect of over 50% in size; note: potency is the fitted concentration of half-maximal effect)
In short: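 Multiplexed with the HRE beta-lactamase assay, this viability read used CellTiter-Glo luminescence (30 min, RT) on HRE-bla ME-180 cells treated 17 hrs with compounds in 0.5% dialyzed FBS medium.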

[7] = qHTS assay to identify small molecule agonists of H2AX (AID 1224845; active = well fitted activation curve with a large enough effect in the signal ratio in the repeat runs, not every such curve was filed as active; the % refers to the signal ratio)
In short: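 Phospho-H2AX Ser139 measured by HTRF (ex 320 nm; em 665 and 620 nm) after 24 hr antibody incubation. Compounds, 15 concentrations, 0.76% DMSO, were applied to CHO-K1 cells for 3hr at 37C before lysis.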

[8] = qHTS assay to identify small molecule agonists of the hypoxia (HIF-1) signaling pathway (AID 1224846; active = well fitted activation curve with a large enough effect in the signal ratio in the repeat runs, not every such curve was filed as active; the % refers to the signal ratio)
In short: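 Hypoxia-pathway activation was scored as increased beta-lactamase from an HRE-controlled reporter in ME-180 cells; plated at 2,000 cells per well with 0.5% dialyzed FBS, they were exposed 17 hrs to compounds and then given CCF4-AM.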

[9] = qHTS RealTime-Glo MT Cell Viability Assay in HepG2 cells - 24 hour (AID 1224867); note: nearly all actives have a fitted effect of over 50% in size
In short: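 Cell number in HepG2 cultures estimated from NanoLuc luminescence generated by metabolic reduction of a prosubstrate by living cells. The homogeneous, nonlytic format allowed repeated reads at 0, 8, 16, 24, 32 and 40 h of compound exposure.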

[10] = qHTS RealTime-Glo MT Cell Viability Assay in HEK293 cells - 32 hour (AID 1224868); note: top concentration of the series differs between compounds; nearly all actives have a fitted effect of over 50% in size
In short: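 Homogeneous bioluminescent viability format in HEK293 cells (600 cells/well). Following 5 h at 37 C/5% CO2, 23 nL compound was pintooled; the signal was measured repeatedly during 40 h incubation.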

[11] = A CellTox Green Cytotoxicity Assay to monitor cytotoxicity in HEK293 cells - 0 hour (AID 1224869); note: nearly all actives have a fitted effect of over 50% in size; note: potency is the fitted concentration of half-maximal effect
In short: (§1)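 Seeding of HEK293 cells together with cytotoxicity dye preceded a 5 h incubation at 37 C/5% CO2. Test compounds in DMSO were then added and fluorescence monitored across 40 h.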

[12] = qHTS RealTime-Glo MT Cell Viability Assay in HepG2 cells - 40 hour (AID 1224870); note: nearly all actives have a fitted effect of over 50% in size; note: potency is the fitted concentration of half-maximal effect
In short: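 Real-time viability: cells seeded at 600 per well together with NanoLuc and cell-permeant prosubstrate, compounds added after 5 h incubation. Luminescence tracked at 0, 8, 16, 24, 32 and 40 h of exposure.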

[13] = A CellTox Green Cytotoxicity Assay to monitor cytotoxicity in HEK293 cells - 40 hour (AID 1224871); note: nearly all actives have a fitted effect of over 45% in size; note: potency is the fitted concentration of half-maximal effect
In short: as §1

[14] = qHTS assay to identify small molecule agonists of H2AX - cell viability counter screen (AID 1224847; calls by dose curve; note: nearly all actives have a fitted effect of over 30% in size; note: potency is the fitted concentration of half-maximal effect)
In short: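 Cells plated first: CHO-K1, 1000 per well in 10% FBS medium, incubated overnight at 37C. Then 15-point compound titration added (final DMSO 0.76%) for 3 hr. Finally CellTiter-Glo added and luminescence read.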

[15] = qHTS assay to identify small molecule agonists of the estrogen related receptor signaling pathway with the pleiotropic PPARgamma coactivator (PGC) from Tox21 10K library (AID 1224842); note: nearly all actives have a fitted effect of over 15% in size; note: potency is the fitted concentration of half-maximal effect
In short: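 Luminescence from One-Glo (30 min, room temperature) measured after PGC/ERR cells had 18 h at 37 C with pinned compound (23 nL in DMSO). Cells had been seeded at 2,000 per well and pre-incubated 6 h.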

[16] = qHTS assay to identify small molecule antagonists of the estrogen related receptor (ERR) signaling pathway from Tox21 library (AID 1224848); note: nearly all actives have a fitted effect of over 50% in size; note: potency is the fitted concentration of half-maximal effect
In short: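 Reading was by luminescence 30 min after ONE-Glo addition. Before that, ERR cells at 2,000 per well had rested 6 h at 37 C/5% CO2 and then received pin-tooled compounds in DMSO for 18 h at 37 C.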

[17] = qHTS assay to identify small molecule agonists of the estrogen related receptor (ERR) signaling pathway from Tox21 library (AID 1224849; calls by dose curve; note: nearly all actives have a fitted effect of over 15% in size); conditions: ERR reporter cell line, ONE-Glo luciferase, 18 h
In short: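 Six hours post-seeding at 37 C/5% CO2, ERR cells receive DMSO-solubilised compounds; after 18 h at 37 C, ONE-Glo reagent is applied and luminescence recorded.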

[18] = target: Nuclear receptor subfamily 1 group I member 3 (Homo sapiens) (UniProt Q14994); test: qHTS assay to identify small molecule antagonists of the constitutive androstane receptor (CAR) signaling pathway (AID 1224838);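 note: HepG2 cells stably expressing hCAR with CYP2B6 luciferase reporter stimulated by CITCO; nearly all actives have a fitted effect of over 40% in size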
Nuclear receptor subfamily 1 group I member 3 (Homo sapiens), sequence (Q14994 whole entry, looked up): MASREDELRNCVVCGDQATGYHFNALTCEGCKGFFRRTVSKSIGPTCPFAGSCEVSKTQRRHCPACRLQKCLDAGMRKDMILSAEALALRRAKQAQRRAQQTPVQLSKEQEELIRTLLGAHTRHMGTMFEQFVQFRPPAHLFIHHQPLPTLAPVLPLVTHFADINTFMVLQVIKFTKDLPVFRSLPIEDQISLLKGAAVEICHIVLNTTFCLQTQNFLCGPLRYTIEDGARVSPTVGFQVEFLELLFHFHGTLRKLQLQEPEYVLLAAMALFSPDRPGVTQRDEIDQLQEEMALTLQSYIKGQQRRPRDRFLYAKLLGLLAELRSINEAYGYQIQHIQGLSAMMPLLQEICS
In short: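 Reporter luminescence was quantified after 24 h exposure of hCAR/CYP2B6-2.2kb double-stable HepG2 cells to compounds at 15 concentrations in the presence of 50 nM CITCO final.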

[19] = target: Nuclear receptor subfamily 1 group I member 3 (Homo sapiens) (UniProt Q14994); test: qHTS assay to identify small molecule agonists of the constitutive androstane receptor (CAR) signaling pathway (AID 1224839);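 note: HepG2 cells stably carrying human CAR and a CYP2B6 luciferase reporter; nearly all actives have a fitted effect of over 15% in size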
In short: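 HepG2-CYP2B6-hCAR cells, 2500/well, 4 h pre-incubation; compounds 15 conc.; PK11195 0.75 uM final; 24 h, 37 C/5% CO2; ONE-Glo luciferase read.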

[20] = qHTS assay to identify small molecule antagonists of the estrogen related receptor signaling pathway with the pleiotropic PPARgamma coactivator (PGC) from Tox21 10K library (AID 1224841; call rule not given here)
In short: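 Each well held 2,000 PGC/ERR cells, pre-incubated six hours (37 C, 5% CO2). Test substances in DMSO were added by pin tool and left for 18 h at 37 C before luciferase detection by One-Glo.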
% is set by controls: 0 for no effect and ±100 for the full control effect.

CC(=O)CC(=O)Nc1ccc(S(=O)(=O)O)cc1
inactive: Potency [1] | Potency [2] | Potency [3] | Potency [4] | Potency [5] | Potency [6] | Potency [7] | Potency [8] | Potency [9] | Potency [10] | Potency [11] | Potency [12] | Potency [13]

CC(C)NC[C@@H](O)COc1ccc(CC(N)=O)cc1
inactive: Potency [1] | Potency [2] | Potency [3] | Potency [4] | Potency [5] | Potency [6] | Potency [9] | Potency [10] | Potency [11] | Potency [12]

Cc1ccc(O)c(N)c1
inactive: Potency [2] | Potency [3] | Potency [4] | Potency [14] | Potency [9] | Potency [11] | Potency [12]
active: Potency [1] 31.8 µM | Potency [6] 39 µM

O=c1[nH]c(=O)n([C@H]2C[C@H](O)[C@@H](CO)O2)cc1F
inactive: Potency [1] | Potency [2] | Potency [3] | Potency [4] | Potency [5] | Potency [6] | Potency [9] | Potency [11] | Potency [12]

O=C1OC2(c3ccc(O)cc3Oc3cc(O)ccc32)c2ccc(N=C=S)cc21
active: Potency [11] 22.3 µM
inactive: Potency [1] | Potency [3] | Potency [4] | Potency [15] | Potency [5] | Potency [6] | Potency [14] | Potency [16] | activity change, positive = activation ([17]; at 92.4 µM (top of the series)) 3.25% | Potency [12]

O=[N+]([O-])c1cccc(C(F)(F)F)c1
inactive: Potency [1] | Potency [2] | Potency [3] | Potency [4] | Potency [5] | Potency [6] | Potency [7] | Potency [8] | Potency [14] | Potency [9] | Potency [12] | Potency [13]

CC[N+](CC)(CC)CCOc1ccc(/C=C/c2ccccc2)cc1
active: Potency [16] 7.5 µM | Potency [12] 23.9 µM | Potency [13] 6.01 µM
inactive: Potency [1] | Potency [3] | Potency [18] | Potency [19] | Potency [4] | Potency [5] | Potency [7] | Potency [8] | activity change, positive = activation ([17]; at 42.5 µM (top of the series)) -43% | Potency [11]

CC(C)=CCNc1ncnc2c1ncn2[C@@H]1O[C@H](CO)[C@@H](O)[C@H]1O
active: Potency [3] 3.35 µM | Potency [15] 5.96 µM | Potency [6] 8.49 µM | Potency [14] 1.96 µM | Potency [16] 10.6 µM
inactive: Potency [1] | Potency [4] | Potency [20] | Potency [5] | activity change, positive = activation ([17]; at 42.5 µM (top of the series)) -51% | Potency [9] | Potency [11] | Potency [12] | Potency [13]

Fc1ccc(C(c2ccc(F)cc2)N2CCNCC2)cc1
inactive: Potency [1] | Potency [3] | Potency [18] | Potency [19] | Potency [4] | Potency [5] | Potency [6] | Potency [7] | Potency [14] | Potency [9] | Potency [11] | Potency [12] | Potency [13]
